Structures are written as SMILES. Several values for one entry are separate records, joined by “and”; a condition that tells them apart may be missing. Identical values can stand only once. Inconclusive results are not listed. Unmarked numbers belong to inactive results. Activity calls are given as the source filed them. The call rests on the fitted dose curve; in most records, active means well fitted curve in the direction sought with a large enough effect; inconclusive means small, poorly fitted or top-dose-only effect, or another doubt; inactive means no such curve, though single readings can be large; an effect the other way counts as inactive or inconclusive.

Data on 14 compounds can be found in PubChem BioAssay (NCATS).

Assay [1] has as its system CRL-7250. Briefly: Cytotoxic Profiling of Annotated Libraries Using Quantitative High-Throughput Screening (AID 1296008). Further: nearly all actives have a fitted effect of over 60% in size. On max response: on the % scale 0 is the no-effect control and ±100 the full control effect. The following applies: Five cell lines viability, CellTiter-Glo ATP luminescence, 48-72 h; max response: active compounds read low. In short, it runs like this: (§1)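 Compounds were pin-transferred onto cells and incubated 48 or 72 hr at 37 degree Celsius, 95% humidity. CellTiter-Glo was added, plates sat 10 min at room temperature, then ATP-coupled luminescence was imaged as the viability read-out.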
In general terms: ATP-based viability assays read luminescence as a measure of living cells.

For assay [2], the system named is HEK293. The assay is described as above. The following applies: Five cell lines viability, CellTiter-Glo ATP luminescence, 48-72 h; max response: active compounds read low. The method in brief: as §1
The test system of assay [3] is HaCat. The assay is described as above. The note with it: Five cell lines viability, CellTiter-Glo ATP luminescence, 48-72 h; max response: active compounds read low. The method in brief:
as §1

Assay [4] concerns KB-3-1. Described as above. The following applies: Five cell lines viability, CellTiter-Glo ATP luminescence, 48-72 h; max response: active compounds read low. The method in brief:
as §1

The test system of assay [5] is NIH3T3. The assay is described as above. The note with it: Five cell lines viability, CellTiter-Glo ATP luminescence, 48-72 h; max response: active compounds read low. The method in brief: as §1
The subject of assay [6] is HEK293T. Kind of assay: qHTS assay to identify novel small-molecules to repurpose for Merkel cell carcinoma treatment (AID 1296009). Further: nearly all actives have a fitted effect of over 60% in size. The following applies: MCC and control cell lines, CellTiter-Glo viability, 72 h; at 44.8 µM (top of the series) unless noted. In short, it runs like this: (§2)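 Cells exposed to NPC (8-point) and MIPE (11-point) compound dilutions for 72 hr at 37 degree celsius; viability read by CellTiter-Glo luminescence, normalized to no-cell and DMSO in-plate controls.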
(In general: In qHTS, concentration-response curves come from the screen itself.)

Assay [7] has as its system MCC-13. Described as above. The following applies: MCC and control cell lines, CellTiter-Glo viability, 72 h; series mostly up to 46 µM. The method in brief: as §2
Assay [8] has as its system MCC-26. Described as above. The note with it: MCC and control cell lines, CellTiter-Glo viability, 72 h; series mostly up to 46 µM. The method in brief:
as §2

Assay [9] deals with MKL-1. The assay is described as above. The following applies: MCC and control cell lines, CellTiter-Glo viability, 72 h; series mostly up to 46 µM. In short, it runs like this:
as §2

Assay [10] has as its system MKL-2. The assay is described as above. The following applies: MCC and control cell lines, CellTiter-Glo viability, 72 h; series mostly up to 46 µM. The method in brief: as §2
Assay [11] relates to UISO. Described as above. The note with it: MCC and control cell lines, CellTiter-Glo viability, 72 h; series mostly up to 46 µM. In short, it runs like this:
as §2

Assay [12] relates to WaGa. Described as above. The note with it: MCC and control cell lines, CellTiter-Glo viability, 72 h; series mostly up to 46 µM. In short, it runs like this: as §2
The test system of assay [13] is C33A. Kind of assay: Primary qHTS to identify gynecologic anti-cancer compounds using libraries of approved drugs and bioactive compounds (AID 1345084). Further: nearly all actives have a fitted effect of over 55% in size. The note with it: Gynecologic cancer cell panel viability, ATPlite luminescence, 48 h; series mostly up to 57.5 µM. The method in brief: (§3)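 Measured: luminescence after ATPlite addition (15 min, RT). Exposure: 48 h, 37 C, 5% CO2.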

Assay [14] relates to CASKI. The assay is described as above. The note with it: Gynecologic cancer cell panel viability, ATPlite luminescence, 48 h; series mostly up to 57.5 µM. The method in brief:
as §3

Assay [15] has as its system TAB113. Kind of assay: qHTS profiling for inhibitors of Plasmodium falciparum proliferation (AID 504749). Further: nearly all actives have a fitted effect of over 60% in size. The note with it: P. falciparum in erythrocytes, SYBR Green DNA, 72 h; series mostly up to 28.7 µM. The method in brief: (§4)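 P. falciparum-infected erythrocytes (0.3% parasitemia, 2.5% hematocrit final) were exposed to compounds for 72 h at 37 C in 5% CO2, then lysed with SYBR Green buffer overnight at room temperature; parasite DNA fluorescence was normalized to artemisinin and DMSO controls.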

Assay [16] relates to TAB165. Described as above. The following applies: P. falciparum in erythrocytes, SYBR Green DNA, 72 h; series mostly up to 28.7 µM. The method in brief: as §4
Assay [17] has as its system W2. The description is as above. The following applies: P. falciparum in erythrocytes, SYBR Green DNA, 72 h; series mostly up to 28.7 µM. In short, it runs like this: as §4
Assay [18] has as its system HACAT. Kind of assay: qHTS assay to identify novel small-molecules to repurpose for Merkel cell carcinoma treatment (AID 1296009). Further: nearly all actives have a fitted effect of over 60% in size. The following applies: MCC and control cell lines, CellTiter-Glo viability, 72 h; at 44.8 µM (top of the series) unless noted. In short, it runs like this:
as §2

Assay [19] deals with NIH3T3. Described as above. The following applies: MCC and control cell lines, CellTiter-Glo viability, 72 h; at 44.8 µM (top of the series) unless noted. The method in brief:
as §2

Assay [20] relates to CAOV3. Kind of assay: Primary qHTS to identify gynecologic anti-cancer compounds using libraries of approved drugs and bioactive compounds (AID 1345084). Further: nearly all actives have a fitted effect of over 55% in size. The following applies: Gynecologic cancer cell panel viability, ATPlite luminescence, 48 h; series mostly up to 57.5 µM. In short, it runs like this:
as §3
Potency means the concentration at half of the fitted maximal effect.

For `CC1(C)OC[C@@H](COC(=O)CCc2ccc(OC[C@@H](O)CNCCNC(=O)N3CCOCC3)cc2)O1`, the compound was called inactive in assay [1], in [2] and in assay [6]. In addition, the max response was 3.95% in assay [3]; -12.4% and -13.1% in assay [4]; 4.95% in assay [5]. Besides, the Potency result in [7], in [8], in assay [9], in assay [10], in assay [11] and in assay [12] was “inactive” throughout. In addition, the Potency result in assay [13] and in assay [14] was “inactive” throughout.

As for `CCCCCC=CCC=CCCCCCCCC(=O)OCC`, the Potency entry in assay [15], in assay [16], in assay [17], in [7], in [11] and in [13] was “inactive” each time. The Potency entry in assay [20] and in assay [14] was “inactive” in each case. Also, the max response in [1] is -11.8%; in [4] it was -4.13%. The compound was classed as inactive in [3], in assay [5], in assay [18] and in assay [19]. Also, the Potency in assay [10] is 15 µM (active).

Turning to `CN(C)CC/C=C1\c2ccccc2Sc2ccc(Cl)cc21`, the Potency in assay [16] is 7.94 µM (active); in assay [17] it was 2.69 µM (active); in assay [10] it was 11.9 µM (active). For the same compound, the max response is -3.17% in assay [1], -2.56% in assay [4] and -4.42% in [5]. In addition, the compound was called inactive in assay [3] and in assay [18]. Also, the Potency entry in assay [7], in assay [8], in assay [13], in assay [20] and in [14] was “inactive” throughout.

For the compound `CC1(C)O[C@@H]2C[C@H]3[C@@H]4CCC5=CC(=O)CC[C@]5(C)[C@@]4(F)[C@@H](O)C[C@]3(C)[C@]2(C(=O)CCl)O1`, the max response in [1] was 2.38%; in assay [4] it was 33.4%; in [5] it was -10.1%. Also, the compound was called inactive in assay [3] and in [18]. The Potency result in assay [7], in assay [8], in assay [9], in [10], in [11] and in [12] was “inactive” in each case. Moreover, the Potency result in [13] and in assay [14] was “inactive” in each case.

With `CC(=O)Oc1ccc(C(c2ccc(OC(C)=O)cc2)c2ccccn2)cc1`, the Potency result in assay [15], in [16], in assay [17], in [7], in assay [8] and in assay [9] was “inactive” each time. The Potency result in assay [10], in assay [12], in [13] and in [20] was “inactive” in each case. Moreover, the max response in [1] was -7.93%; in assay [3], -0.175%; in assay [4], -5.6%; in [5], -2.66%.

For the compound `CCCCCCC[N+](CC)(CC)CCCCc1ccc(Cl)cc1`, the Potency was 2.24 µM (active) in [15]; 2 µM (active) in assay [16]; 1.61 µM (active) in [17]; 7.5 µM (active) in [1]; 6.68 µM (active) in assay [2]; 0.596 µM (active) in assay [9]. Also, the Potency in assay [10] was 0.237 µM (active); in assay [11], 4.73 µM (active); in assay [12], 0.668 µM (active); in [20], 11.2 µM (active); in [14], 10 µM (active). Moreover, the max response in assay [4] was -16.1%. Besides, the Potency entry in assay [7] was “inactive”.

In the case of `C/C=C(/C(=C/C)c1ccc(O)cc1)c1ccc(O)cc1`, the max response in [1] is 1.03%; in [3] it was -0.716%; in assay [4], -11.5%. Moreover, the Potency entry in assay [7], in assay [8], in assay [9], in assay [10], in assay [11] and in assay [13] was “inactive” each time. In addition, the Potency entry in assay [20] and in [14] was “inactive” throughout.

As to `COc1cc2c(cc1OC)C(C(C(=O)N(CCc1ccc(OC)c(OC)c1OC)CCc1ccc(OC)c(OC)c1OC)c1ccccc1)=NCC2` (centres undefined), the values for the Potency in [15], in assay [16] and in [17] were 2.82 µM (active), 1.26 µM (active) and 1.07 µM (active), respectively. Further, the max response was -6.63% in assay [1], 28% in assay [4] and 0.673% in assay [5]. Besides, the call in [3] and in assay [18] was inactive. The Potency result in [7], in assay [11], in [13], in assay [20] and in assay [14] was “inactive” in each case.

Turning to `C[C@H]1C[C@H]2[C@@H]3CCC4=CC(=O)C=C[C@]4(C)[C@@]3(Cl)[C@@H](O)C[C@]2(C)[C@@]1(O)C(=O)CO`, the Potency result in assay [15], in assay [16], in [17], in assay [7], in assay [8] and in assay [9] was “inactive” in each case. In addition, the Potency entry in [11], in assay [12], in assay [13] and in assay [14] was “inactive” in each case. Also, the call in assay [1] was inactive. The results for the max response in assay [3], in assay [4] and in assay [5] were -6.93%, 6.92% and -12.3%, respectively.

For the compound `CN(C/C=C/c1ccccc1)Cc1cccc2ccccc12`, the values for the Potency in assay [1] and in [3] were 26.6 µM (active) and 21.1 µM (active), respectively. Moreover, in assay [4], the max response is 4.5%. The Potency entry in [7], in assay [8], in assay [9], in [10], in [12] and in [13] was “inactive” in each case. The Potency result in assay [20] and in assay [14] was “inactive” in each case.

For the compound `COc1cc2c(cc1OC)[C@@H]1CC(=O)[C@@H](CC(C)C)CN1CC2`, the max response in assay [1] was -4.44%; in assay [3] it was -0.956%; in [4] it was 20.8%. Also, the compound was called inactive in [5] and in [19]. Besides, the Potency result in [7], in assay [8], in assay [9], in assay [10], in assay [11] and in assay [12] was “inactive” throughout. The Potency entry in assay [13], in assay [20] and in [14] was “inactive” in each case.

Turning to `Oc1ccc(Cl)c2cccnc12`, the Potency result in assay [15], in assay [16], in assay [13] and in assay [14] was “inactive” throughout. Also, the compound was called inactive in [1], in [3] and in [18]. In addition, the max response in [4] is -11.9%.

In the case of `CC1(C)O[C@@H]2C[C@H]3[C@@H]4C[C@H](F)C5=CC(=O)C=C[C@]5(C)[C@H]4[C@@H](O)C[C@]3(C)[C@]2(C(=O)CO)O1`, the max response in [1] was -27.4%; in assay [2], -23.8%; in [5] it was -4.68%. For the same compound, the Potency result in assay [7], in assay [9], in assay [10], in assay [11], in assay [12] and in [13] was “inactive” in each case. In addition, the Potency entry in assay [20] and in [14] was “inactive” each time.

With `CCCCOc1ccc(OCCCN2CCOCC2)cc1`, the Potency result in assay [15], in assay [16], in assay [17], in [7], in assay [8] and in assay [9] was “inactive” each time. For the same compound, the Potency result in assay [10], in assay [11], in assay [12], in [13], in assay [20] and in [14] was “inactive” throughout. Moreover, the max response was 2.95% in [1], -3.82% in assay [3] and 3.23% in [4].
